# High-throughput results as filed in PubChem BioAssay.
# Sampled rows, rich in hits. Any-hit rate of the full collection: about 19%.
# TDP1 cell CPT – growth inhibition of DT40 Tdp1-/-;hTDP1 cells with camptothecin (screen for TDP1 inhibitors); chicken DT40 Tdp1-/-;hTDP1 cells + 20 nM CPT, ATP luminescence, 48 h; Potency, µM (highest dose often 46.2 µM), inactives show top-dose activity change, negative = growth inhibition, most hits filed as inhibitors; actives 12% (n = 420,000); further: potency means the concentration at half of the fitted maximal effect; nearly all actives have a fitted effect of over 55% in size
#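 Chicken DT40 Tdp1-/- cells stably complemented with human TDP1 were seeded at 400 cells/well in medium containing 20 nM camptothecin, exposed to pin-transferred compounds, and grown at 37 °C for at least 48 hr. Viability was read as ATP luminescence.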
# HT1080 IDH1KD tx – HT-1080 IDH1 knockdown cell toxicity (counter line); HT-1080 IDH1 knockdown viability, ATP luminescence, 48 h; Potency, µM (highest dose often 46.1 µM), for the others: at the top dose activity, negative = toxicity, hits mostly cytotoxic; actives 2% (n = 360,000); AID 686971;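 further: potency means the concentration at half of the fitted maximal effect; 0% = DMSO wells and -100% = cell-free medium wells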
#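 HT-1080-IDH1KD cells (IDH1 knocked down), 750/well in RPMI with 5% FBS, treated with compound 48 h at 37 degrees C. Viability by CellTiter-Glo luminescence, normalised to DMSO and no-cell wells; concentration-response curves classed.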
# TDP1 cell noCPT – qHTS for Inhibitors of human tyrosyl-DNA phosphodiesterase 1 (TDP1): qHTS in cells in absence of CPT | DT40 Tdp1-/- hTDP1 cells, no CPT, ATP luminescence, 48 h | Potency, µM (highest dose often 46.2 µM), inactives show at the top dose activity change, negative = growth inhibition, usual class: inhibitors | AID 686978, 2013 | actives 15% (n = 420,000); further: potency means the concentration at half of the fitted maximal effect; nearly all actives have a fitted effect of over 55% in size
#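 Seeded 400 DT40-hTDP1 cells/well (vehicle DMSO, no 20 nM CPT); pinned compounds; ≥48 hr at 37 °C; CellTiter-Glo luminescence as viability measure.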
# HT1080-NT tox – kills 2HG-producing HT-1080-NT fibrosarcoma cells | HT-1080-NT fibrosarcoma viability, CellTiter-Glo ATP luminescence, 48 h | Potency, µM (highest dose often 46.1 µM), without a hit: at the highest dose activity, negative = less viability, usual class: cytotoxic | actives 1.6% (n = 360,000) | AID 686970;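 further: NT is the 2HG producing partner of a matched IDH1 knockdown line; potency means the concentration at half of the fitted maximal effect; 0% = DMSO-treated cells and -100% = media-only wells without cells; nearly all actives have a fitted effect of over 55% in size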
#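 Compounds were tested in concentration-response format on HT-1080-NT cells for 48 hours at 37 degrees C. Cell viability came from CellTiter-Glo luminescence; curves were classified by r2, response magnitude and activity.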
# IL-1B inflam inh – inhibitors of inflammasome signaling (IL-1 beta secretion). THP-1 LPS/ATP IL-1B secretion, AlphaLISA, 16 h; stronger effect = lower value. activity change, % at 57.5 µM. actives 4.7% (n = 360,000). AID 743279; in the data active means activity change below about -50%; inconclusive means mostly about -30% to -49%
#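 THP-1 cells pretreated 1 hr with compounds (up to 57.5 uM final), then stimulated with LPS (250 ng/mL final) plus ATP (1.25 mM final); secreted IL-1B measured by AlphaLISA after 16 hr, decreased signal indicating inhibition.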
# * marks the source's active call; other numbers are inactive results; i = inactive; ? = inconclusive; nt = not tested or not shown; [ ] = another dose, or the depositor's remark. Unless noted, the call rests on the fitted dose curve; in most records, active means well fitted curve in the direction sought with a large enough effect; inconclusive means small, poorly fitted or top-dose-only effect, or another doubt; inactive means no such curve, though single readings can be large; an effect the other way counts as inactive or inconclusive. Unless noted, on the % scale 0 is the no-effect control and ±100 the full control effect.
SMILES,TDP1 cell CPT,HT1080 IDH1KD tx,TDP1 cell noCPT,HT1080-NT tox,IL-1B inflam inh
CC(C)=CCC/C(C)=C/CNC(=O)C[C@H]1C[C@H](C(=O)N2CCOCC2)[C@@]2(CCC3CCCC3)c3[nH]c4cc(CCC(=O)N(C)C)ccc4c3CCN2C1=O,5.8µM*,0%,6.5µM*,-3%,?
CCc1ccccc1NC(=O)C(C)n1c(=O)cc(C)c2c(C)nn(-c3ccccc3)c21 (stereo not given),0%,nt,-1%,nt,nt
CCOC(=O)C1(Cc2cccc(Cl)c2)CCCN(C(=O)c2ccoc2C)C1 (stereo not given),21µM*,-7%,18µM*,-2%,-101*
Cc1cc(/C=C/c2ccnc3ccccc23)ccc1N(C)C,5.6µM*,nt,5.6µM*,nt,nt
CCCCCCCCCCCCCCCC(=O)C1=C(O)C(CO)OC1=O (stereo not given),-4%,nt,6%,nt,nt
CO[C@@H]1[C@@H](OC2OC(C)C(OC3CC(C)(O)C(OC(=O)CC(C)C)C(C)O3)C(N(C)C)C2O)[C@@H](CC=O)C[C@@H](C)C(=O)/C=C\C2O[C@H]2C[C@@H](C)OC(=O)C[C@H]1OC(C)=O (stereo not given in full),5.6µM*,nt,3.2µM*,nt,nt
CC(=O)c1cccc(Nc2ccc(Br)cc2)c1,?,1%,?,-1%,1
Cc1ccc(C(=O)NC(=S)Nc2ccc3c(c2)OCCO3)c(C)c1,?,-25%,?,-5%,-7
c1coc(-c2nnc(-c3ccco3)nn2)c1,5.8µM*,0%,12µM*,-5%,-76*
CN1/C(=C/C(=O)COC(=O)C2COc3ccccc3O2)C(C)(C)c2ccccc21 (stereo not given),26µM*,-5%,21µM*,-7%,10
COc1ccc([C@H]2CC(=O)C=C(c3cccc(OC(F)(F)F)c3)C2)cc1,23µM*,2%,?,17%,-8
COc1ccc(-c2cnc(C(O)c3ccc(-c4ccccc4)cc3)[nH]2)cc1 (stereo not given),?,0%,?,-26%,-5
Cc1cc2nc(Sc3c([N+](=O)[O-])nc(C)n3Cc3ccccc3)[nH]c2cc1C,7.3µM*,?,12µM*,?,-98*
CCOC(=O)c1ccccc1NC(=O)CSc1nc(=O)[nH]c2c1CCC2,0%,nt,-10%,nt,nt
Cc1ccc(-c2cn3c(n2)sc2cc(C(=O)NC4CCCCC4)ccc23)cc1,4.1µM*,nt,4.6µM*,nt,nt
O=C(NC1CCCc2c1cnn2-c1ccccc1F)c1ccccc1N1CCOCC1 (stereo not given),16µM*,0%,13µM*,-3%,?
Cc1ccccc1C(=O)N1CCC(C(=O)N2CCN(c3ncccn3)CC2)CC1,2%,2%,13%,8%,34
OC[C@@H]1CCC[C@@H](n2cnc3c(=S)nc[nH]c32)O1,?,nt,-12%,nt,nt
O=C(NCCNC(=O)c1cc(OCC(F)(F)F)ccc1OCC(F)(F)F)Nc1ccc(Cl)cc1,-18%,-3%,7%,4%,-6
COc1cc(C(=O)Nc2ccc(-c3cc(C(F)(F)F)nn3-c3ccccc3)cc2)cc(OC)c1OC,16µM*,nt,15µM*,nt,nt
CCOc1ccc(NC(=O)CN(C)C(=O)CSCc2cccc(C)c2)cc1OCC,-23%,1%,-5%,3%,-1
CC(C)C[C@H](NC(=O)c1[nH]cnc1C(=O)Nc1ccccc1F)C(=O)OC(C)(C)C,-89%,?,23µM*,-23%,-2
O=C1[C@H](Cc2ccccc2)NCC=CC[C@@H](c2ccc(Cl)cc2)N1Cc1ccc(Cl)cc1,?,?,?,?,-60*
COc1ccc(-n2nnnc2SCC(=O)c2cccc(OC)c2)cc1,?,-3%[9.24 µM],?,22µM*,39
CCN(CCCNC(=O)CN1C(=O)COc2ccc(S(=O)(=O)N3CCC(C)CC3)cc21)Cc1ccccc1,?,?,-21%,-24%,nt
SMILES,TDP1 cell CPT,HT1080 IDH1KD tx,TDP1 cell noCPT,HT1080-NT tox,IL-1B inflam inh
O=C(N/N=C1\CCc2ccccc21)c1ccccc1O,-24%,?,23µM*,?,i
Cc1nc(-c2ccc(S(=O)(=O)N3CCCCCC3)cc2)cs1,?,-19%,?,-17%,-13
Cc1ccc(S(=O)(=O)Nc2ccccc2N2CCCCC2)cc1,?,?,16µM*,?,54
CCn1c(SCC(=O)N2CCc3ccccc32)nc2c(c1=O)SC(C)C2 (stereo not given),?,-4%,-18%,-8%,1
OC(c1ccc(Cl)cc1)c1ncc(-c2ccc(Oc3ccccc3)cc2)[nH]1 (stereo not given),21µM*,23µM*,21µM*,23µM*,?
CC(=O)N1CCN(C(=O)C(=O)Nc2c3c(nn2-c2ccc(Cl)cc2)CSC3)CC1,-1%,nt,-13%,nt,nt
Cc1cc(C(=O)Nc2c(C)nn(Cc3ccc(Cl)cc3)c2C)no1,-1%,10%,5%,-9%,25
COc1ccc(CNC(=O)CCn2nc(C)c3c(C)n(-c4ccccc4)nc3c2=O)c(OC)c1,-3%,-1%,-2%,1%,16
COc1cccc(C2=NN(C(=O)c3ccc(C)o3)C(O)(C(F)(F)F)C2)c1 (stereo not given),?,-26%,10µM*,?,?
O=C(CNc1cc(S(=O)(=O)N2CCOCC2)ccc1NCC1CCCO1)Nc1ccc(C(F)(F)F)cc1 (stereo not given),?,-16%,?,-14%,-62*
Cc1nn(C)c(C)c1NS(=O)(=O)c1ccccc1Cl,-10%,-3%,7%,-3%,9
Cc1cc(NC(=O)c2cccc(S(=O)(=O)N3c4ccccc4CC3C)c2)no1 (stereo not given),?,?,?,?,0
COc1ccc(C2=NN(C(=O)CSc3ncccn3)C(c3ccc(C)cc3)C2)cc1 (stereo not given),?,-7%,18µM*,-5%,-1
COc1cccc(NC(=O)COC(=O)CCn2c(C)csc2=O)c1,13%,-11%,0%,-1%,11
NC(=O)c1sc2nc3c(cc2c1N)CCCCCC3,?,-10%,?,-5%,-97*
CCOc1cc(N2CCOCC2)c(OCC)cc1NC(=O)c1ccc(S(C)(=O)=O)cc1,-2%,3%,-21%,12%,-3
Cc1ccc(C)c(S(=O)(=O)N2CCN(C(C)C(=O)Nc3ccccc3-c3ccccc3)CC2)c1 (stereo not given),?,-4%,16µM*,-6%,0
CC(CCC(=O)O)C1CC[C@@]2(C)C3C(=O)CC4C(C)(C)C(O)CC[C@]4(C)C3C(=O)C[C@]12C (stereo not given in full),38%,6%,12%,9%,7
CC(C)(C)c1ccc(-c2nnc3sc(-c4ccncc4)nn23)cc1,13µM*,6%,?,-7%,-6
CCC1OC(=O)C(C)[C@@H](O[C@H]2C[C@@](C)(OC)C(O)C(C)O2)C(C)[C@@H](O[C@@H]2OC(C)CC(N(C)C)C2O)[C@](C)(O)CC(C)/C(=N\OCOCCOC)[C@H](C)C(O)[C@]1(C)O (stereo not given in full),-17%,nt,-16%,nt,nt
COc1ccc(C=C2C(=O)OC(C)(C)OC2=O)cc1OC,-1%,-1%,-10%,-2%,-1
O=C(Nc1ccncc1)C1CCN(S(=O)(=O)c2ccccc2C(F)(F)F)CC1,15µM*,-23%,26µM*,-17%,22
